Structures are written as SMILES.

Holding throughout (type): functional
For assay [1], the target named is Solute carrier family 2, facilitated glucose transporter member 1 (Homo sapiens) (UniProt P11166). In words: ST_JUDE_LEISH: Cytotoxicity at 2uM final concentration against transgenic Leishmania Mexicana promastigotes LmGLUT1 that are glucose transport deficient and complemented with the human glucose transporter GLUT1. Activity is measured by DNA content using SYBR green in vitro.

For assay [2], the target named is Hexose transporter 1 (Plasmodium falciparum) (UniProt O97467). Description: ST_JUDE_LEISH: Cytotoxicity at 2uM final concentration against transgenic Leishmania Mexicana promastigotes LmPfHT that are glucose transport deficient and complemented with the Plasmodium falciparum hexose transporter. Activity is measured by DNA content using SYBR green in vitro.
In assay [3] the target is Glucose transporter (Leishmania mexicana) (UniProt O61059). Description: ST_JUDE_LEISH: Cytotoxicity at 2uM final concentration against transgenic Leishmania Mexicana promastigotes LmGT2 that are glucose transport deficient and complemented with the L. Mexicana glucose transporter 2. Activity is measured by DNA content using SYBR green in vitro.

Solute carrier family 2, facilitated glucose transporter member 1 (Homo sapiens), sequence (P11166 whole entry): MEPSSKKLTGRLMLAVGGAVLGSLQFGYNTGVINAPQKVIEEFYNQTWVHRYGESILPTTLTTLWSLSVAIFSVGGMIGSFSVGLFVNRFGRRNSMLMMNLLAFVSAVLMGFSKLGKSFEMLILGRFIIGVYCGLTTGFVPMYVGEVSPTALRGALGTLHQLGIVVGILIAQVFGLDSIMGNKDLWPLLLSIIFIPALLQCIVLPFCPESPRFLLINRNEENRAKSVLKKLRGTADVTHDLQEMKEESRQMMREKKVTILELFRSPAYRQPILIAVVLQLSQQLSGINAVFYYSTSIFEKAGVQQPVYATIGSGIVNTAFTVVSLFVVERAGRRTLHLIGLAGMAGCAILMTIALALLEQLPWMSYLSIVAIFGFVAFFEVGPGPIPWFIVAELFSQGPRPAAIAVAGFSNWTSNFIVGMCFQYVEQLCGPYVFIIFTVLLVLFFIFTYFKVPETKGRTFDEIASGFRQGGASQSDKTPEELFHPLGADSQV

As a reminder, the inhibition is the change of the read-out against control, counted positive when it falls. For the compound `CC(NCCc1cccc(Cl)c1)C(O)c1ccc(OCCCCCCOc2ccc(C(O)C(C)NCCc3cccc(Cl)c3)cc2)cc1` (stereo unspecified), the inhibition in assay [1] is 38.2%; in assay [2], 69.9%; in assay [3], 24.4%.
As for `Cc1cccc2nc(-c3cccc(-c4cccc(NC(=O)C5CC(=O)Nc6ccccc65)c4)c3)[nH]c12` (stereo unspecified), the inhibition in assay [1] is 4.88%; in assay [2] it was -1.8%; in assay [3] it was 5.82%.
`COc1cc2nc(NCc3nc4ccccc4[nH]3)nc(N)c2cc1OC`: the inhibition was determined as 11% in assay [1], 11.9% in assay [2] and 10.3% in assay [3].
On to `Cc1[nH]c(C)c(-c2ccc(OCc3cc(C(F)(F)F)cc(C(F)(F)F)c3)nc2)c(=O)c1Cl`, for which the results for the inhibition in assay [1], in assay [2] and in assay [3] were 6.26%, 9.78% and 4.84%, respectively.
Consider `NS(=O)(=O)c1cccc(Nc2nc(N[C@@H]3CCNC3)nc3cc[nH]c(=O)c23)c1`, for which the inhibition in assay [1] is 4.84%; in assay [2], 2.08%; in assay [3] it was -3%.
Consider `NC(CC1CC(=O)N1CC(=O)O)C(=O)O` (stereo unspecified), for which the results for the inhibition in assay [1], in assay [2] and in assay [3] were 8.57%, 7.82% and 8.53%, respectively.
Take `NC1CCCN(Cc2ccc(-c3cccc(-c4nc5ccccc5[nH]4)c3)cc2)C1` (stereo unspecified): the inhibition turned out to be 3.53% in assay [1], 4.34% in assay [2] and 4.25% in assay [3].
Take `COc1ccc(CNCc2cccc(-c3cccc(-c4nc5cc(C(F)(F)F)ccc5[nH]4)c3)c2)cc1`: the inhibition in assay [1] worked out at 5.4%; in assay [2], 4.65%; in assay [3], 3.48%.
With `COc1ccc(CN2CCC(NCc3cccc(C(F)(F)F)c3)CC2)cc1`, the figures for the inhibition in assay [1], in assay [2] and in assay [3] were 13.2%, 4.48% and 9.6%, respectively.
With `CCCCOc1c(CCNCCCCNCCc2cc(OC)c3ccccc3c2OCCCC)cc(OC)c2ccccc12`, the inhibition came out at 4.98% in assay [1], 5.5% in assay [2] and 2.03% in assay [3].
As for `O=C(Nc1ccccc1)N(Cc1ccc(-c2ccc(CNCc3ccc4c(c3)OCO4)cc2)cc1)C1CCN(Cc2ccccc2)CC1`, the inhibition in assay [1] was 0.62%; in assay [2], -0.02%; in assay [3], -6.42%.
For `CN1CCC(NCc2ccc(-c3cnc(NCc4ccccc4)nc3)cc2)CC1`, the values for the inhibition in assay [1], in assay [2] and in assay [3] were 1.18%, 4.31% and 2.57%, respectively.

The values are drawn from ChEMBL document CHEMBL3433997, “St. Jude Leishmania screening dataset” (2016).
